Measured values taken from the supplement of paper PMC7411054.

Key:
Assay in all cases: phenotypically active (imaging signature differs from DMSO and reproducible) at any of 0.3-9 uM (binary (1 = active, 0 = inactive)); higher = active
Conditions in all cases: treatment time: 24 h
A549-ACTB-RAB5A = test system: A549-ACTB-RAB5A
How it was run: (§1)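 Each of fifteen gene-edited A549, HepG2 and WPMY1 reporter lines, marked with BFP for segmentation and GFP and RFP/FusionRed, was treated in four wells at 0.3, 1, 3 or 9 µM for 24 h prior to live imaging. Normalisation of per-well live-cell features used solvent control wells. Deviation needed ≥3 of 4 wells beyond the 95th percentile of control Euclidean distances, and reproducibility needed a median replicate Pearson correlation above the 95th percentile of non-replicates. Both were required for phenotypic activity.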

A549-CANX-COX4 = test system: A549-CANX-COX4
How it was run: as §1

A549-GM130-SQSTM1 = test system: A549-GM130-SQSTM1
How it was run: as §1

A549-TP53BP1-CLTA = test system: A549-TP53BP1-CLTA
How it was run: as §1

A549-TUBA1B-RELA = test system: A549-TUBA1B-RELA
How it was run: as §1

HepG2-ACTB-RAB5A = test system: HepG2-ACTB-RAB5A
How it was run: as §1

HepG2-CANX-COX4 = test system: HepG2-CANX-COX4
How it was run: as §1

HepG2-GM130-SQSTM1 = test system: HepG2-GM130-SQSTM1
How it was run: as §1

HepG2-TP53BP1-CLTA = test system: HepG2-TP53BP1-CLTA
How it was run: as §1

HepG2-TUBA1B-RELA = test system: HepG2-TUBA1B-RELA
How it was run: as §1

WPMY1-ACTB-RAB5A = test system: WPMY1-ACTB-RAB5A
How it was run: as §1

WPMY1-CANX-COX4 = test system: WPMY1-CANX-COX4
How it was run: as §1

WPMY1-GM130-SQSTM1 = test system: WPMY1-GM130-SQSTM1
How it was run: as §1

WPMY1-TP53BP1-CLTA = test system: WPMY1-TP53BP1-CLTA
How it was run: as §1

WPMY1-TUBA1B-RELA = test system: WPMY1-TUBA1B-RELA
How it was run: as §1

Measured: phenotypically active

CC[N@@+]1(C)[C@@H]2CC[C@H]1C[C@@H](OC(=O)[C@]1(c3ccccc3)CC[C@H](C(=O)O[C@H]3C[C@H]4CC[C@@H](C3)[N@+]4(C)CC)c3ccccc31)C2 [beta- Belladonnine dichloroethylate]
inactive: A549-ACTB-RAB5A 0 | A549-CANX-COX4 0 | A549-GM130-SQSTM1 0 | A549-TP53BP1-CLTA 0 | A549-TUBA1B-RELA 0 | HepG2-ACTB-RAB5A 0 | HepG2-CANX-COX4 0 | HepG2-GM130-SQSTM1 0 | HepG2-TP53BP1-CLTA 0 | HepG2-TUBA1B-RELA 0 | WPMY1-ACTB-RAB5A 0 | WPMY1-CANX-COX4 0 | WPMY1-GM130-SQSTM1 0 | WPMY1-TP53BP1-CLTA 0 | WPMY1-TUBA1B-RELA 0

O=S(=O)(NCCSSCCNS(=O)(=O)c1cc(Cl)ccc1Cl)c1cc(Cl)ccc1Cl
inactive: A549-ACTB-RAB5A 0 | A549-CANX-COX4 0 | A549-GM130-SQSTM1 0 | A549-TP53BP1-CLTA 0 | A549-TUBA1B-RELA 0 | HepG2-ACTB-RAB5A 0 | HepG2-CANX-COX4 0 | HepG2-GM130-SQSTM1 0 | HepG2-TP53BP1-CLTA 0 | HepG2-TUBA1B-RELA 0 | WPMY1-ACTB-RAB5A 0 | WPMY1-CANX-COX4 0 | WPMY1-GM130-SQSTM1 0 | WPMY1-TP53BP1-CLTA 0 | WPMY1-TUBA1B-RELA 0

CC(=O)N[C@@H](CC(=O)O)C(=O)N[C@@H](CCC(=O)O)C(=O)O [Spaglumic acid]
inactive: A549-ACTB-RAB5A 0 | A549-CANX-COX4 0 | A549-GM130-SQSTM1 0 | A549-TP53BP1-CLTA 0 | A549-TUBA1B-RELA 0 | HepG2-ACTB-RAB5A 0 | HepG2-CANX-COX4 0 | HepG2-GM130-SQSTM1 0 | HepG2-TP53BP1-CLTA 0 | HepG2-TUBA1B-RELA 0 | WPMY1-ACTB-RAB5A 0 | WPMY1-CANX-COX4 0 | WPMY1-GM130-SQSTM1 0 | WPMY1-TP53BP1-CLTA 0 | WPMY1-TUBA1B-RELA 0

CCCCC(=O)O[C@H]1CC[C@H]2[C@@H]3CCc4cc(O)ccc4[C@H]3CC[C@]12C [estradiol valerate]
inactive: A549-ACTB-RAB5A 0 | A549-CANX-COX4 0 | A549-GM130-SQSTM1 0 | A549-TP53BP1-CLTA 0 | A549-TUBA1B-RELA 0 | HepG2-ACTB-RAB5A 0 | HepG2-CANX-COX4 0 | HepG2-GM130-SQSTM1 0 | HepG2-TP53BP1-CLTA 0 | HepG2-TUBA1B-RELA 0 | WPMY1-ACTB-RAB5A 0 | WPMY1-CANX-COX4 0 | WPMY1-GM130-SQSTM1 0 | WPMY1-TP53BP1-CLTA 0 | WPMY1-TUBA1B-RELA 0

COc1cc(O)c2c(c1C1CCCN1)OC(c1ccc(O)cc1)CC2 (stereo not given) [Vochysine (4 dia/énantio)]
inactive: A549-ACTB-RAB5A 0 | A549-CANX-COX4 0 | A549-GM130-SQSTM1 0 | A549-TP53BP1-CLTA 0 | A549-TUBA1B-RELA 0 | HepG2-ACTB-RAB5A 0 | HepG2-CANX-COX4 0 | HepG2-GM130-SQSTM1 0 | HepG2-TP53BP1-CLTA 0 | HepG2-TUBA1B-RELA 0 | WPMY1-ACTB-RAB5A 0 | WPMY1-CANX-COX4 0 | WPMY1-GM130-SQSTM1 0 | WPMY1-TP53BP1-CLTA 0 | WPMY1-TUBA1B-RELA 0

C=C(C)[C@@H]1CC[C@]2(C(=O)O)CC[C@]3(C)[C@H](CC[C@@H]4[C@@]5(C)CC[C@H](O)C(C)(C)[C@@H]5CC[C@]43C)[C@@H]12 [betulinic-acid]
inactive: A549-ACTB-RAB5A 0 | A549-CANX-COX4 0 | A549-GM130-SQSTM1 0 | A549-TP53BP1-CLTA 0 | A549-TUBA1B-RELA 0 | HepG2-ACTB-RAB5A 0 | HepG2-CANX-COX4 0 | HepG2-GM130-SQSTM1 0 | HepG2-TP53BP1-CLTA 0 | HepG2-TUBA1B-RELA 0 | WPMY1-ACTB-RAB5A 0 | WPMY1-CANX-COX4 0 | WPMY1-GM130-SQSTM1 0 | WPMY1-TP53BP1-CLTA 0 | WPMY1-TUBA1B-RELA 0

CC(=O)NCCCS(=O)(=O)O [acamprosate]
inactive: A549-ACTB-RAB5A 0 | A549-CANX-COX4 0 | A549-GM130-SQSTM1 0 | A549-TP53BP1-CLTA 0 | A549-TUBA1B-RELA 0 | HepG2-ACTB-RAB5A 0 | HepG2-CANX-COX4 0 | HepG2-GM130-SQSTM1 0 | HepG2-TP53BP1-CLTA 0 | HepG2-TUBA1B-RELA 0 | WPMY1-ACTB-RAB5A 0 | WPMY1-CANX-COX4 0 | WPMY1-GM130-SQSTM1 0 | WPMY1-TP53BP1-CLTA 0 | WPMY1-TUBA1B-RELA 0

Brc1c(Br)c(Br)c2[nH]nnc2c1Br
inactive: A549-ACTB-RAB5A 0 | A549-CANX-COX4 0 | A549-GM130-SQSTM1 0 | A549-TP53BP1-CLTA 0 | A549-TUBA1B-RELA 0 | HepG2-ACTB-RAB5A 0 | HepG2-CANX-COX4 0 | HepG2-GM130-SQSTM1 0 | HepG2-TP53BP1-CLTA 0 | HepG2-TUBA1B-RELA 0 | WPMY1-ACTB-RAB5A 0 | WPMY1-CANX-COX4 0 | WPMY1-GM130-SQSTM1 0 | WPMY1-TP53BP1-CLTA 0 | WPMY1-TUBA1B-RELA 0

O=C1CCc2c(ccc3ccccc23)O1 [Splitomicin]
inactive: A549-ACTB-RAB5A 0 | A549-CANX-COX4 0 | A549-GM130-SQSTM1 0 | A549-TP53BP1-CLTA 0 | A549-TUBA1B-RELA 0 | HepG2-ACTB-RAB5A 0 | HepG2-CANX-COX4 0 | HepG2-GM130-SQSTM1 0 | HepG2-TP53BP1-CLTA 0 | HepG2-TUBA1B-RELA 0 | WPMY1-ACTB-RAB5A 0 | WPMY1-CANX-COX4 0 | WPMY1-GM130-SQSTM1 0 | WPMY1-TP53BP1-CLTA 0 | WPMY1-TUBA1B-RELA 0

CCn1c(=O)c2cc(C(N)=O)c(N)nc2n(C2CC2)c1=O
inactive: A549-ACTB-RAB5A 0 | A549-CANX-COX4 0 | A549-GM130-SQSTM1 0 | A549-TP53BP1-CLTA 0 | A549-TUBA1B-RELA 0 | HepG2-ACTB-RAB5A 0 | HepG2-CANX-COX4 0 | HepG2-GM130-SQSTM1 0 | HepG2-TP53BP1-CLTA 0 | HepG2-TUBA1B-RELA 0 | WPMY1-ACTB-RAB5A 0 | WPMY1-CANX-COX4 0 | WPMY1-GM130-SQSTM1 0 | WPMY1-TP53BP1-CLTA 0 | WPMY1-TUBA1B-RELA 0

NC(=O)c1cccc(N)c1 [3-Aminobenzamide]
inactive: A549-ACTB-RAB5A 0 | A549-CANX-COX4 0 | A549-GM130-SQSTM1 0 | A549-TP53BP1-CLTA 0 | A549-TUBA1B-RELA 0 | HepG2-ACTB-RAB5A 0 | HepG2-CANX-COX4 0 | HepG2-GM130-SQSTM1 0 | HepG2-TP53BP1-CLTA 0 | HepG2-TUBA1B-RELA 0 | WPMY1-ACTB-RAB5A 0 | WPMY1-CANX-COX4 0 | WPMY1-GM130-SQSTM1 0 | WPMY1-TP53BP1-CLTA 0 | WPMY1-TUBA1B-RELA 0
